# dFosB act: activators of mouse delta FosB homodimer. P13346. purified delta FosB, TAMRA-CDK5 oligo fluorescence polarization; percent of positive-control signal above neutral wells. activation, % at 25 µM. actives 0.99% (n = 340,000). AID 493131;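 active = mean activation above about 17%, with every replicate also reaching it, limit read from the data, passing the limit was not always enough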
# SIRT5 inh: sirtuin-5 (human) deacylase inhibition | Purified SirT5, succinyl-peptide AMC, trypsin-coupled fluorescence | Q9NXA8 | actives 1.1% (n = 330,000) | inhibition, % at 15 µM; in the data active = inhibition above about 15%
# Target sequence (Q9NXA8 whole entry, looked up): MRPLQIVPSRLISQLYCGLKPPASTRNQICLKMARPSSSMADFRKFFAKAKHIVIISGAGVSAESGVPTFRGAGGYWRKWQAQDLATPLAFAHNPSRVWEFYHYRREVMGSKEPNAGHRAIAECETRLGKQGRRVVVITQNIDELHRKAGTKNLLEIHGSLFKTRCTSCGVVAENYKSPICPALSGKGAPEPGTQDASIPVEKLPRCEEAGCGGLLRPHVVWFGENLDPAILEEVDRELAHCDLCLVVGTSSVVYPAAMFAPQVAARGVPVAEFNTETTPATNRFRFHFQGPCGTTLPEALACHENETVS
# CDK5 inh: blocks human CDK5/p35 kinase activity; inhibition, % at 10 µM; Recombinant CDK5/p35, ADP-Glo luminescence, 60 min; actives 0.01% (n = 330,000);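 active = highest replicate inhibition of at least 50% and at least 75% of replicates reaching 50%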;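 note: plate controls were DMSO neutral control for no effect and GW8510 at 10 µM for full effect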
# PvdQ inh: P. aeruginosa PvdQ acylase inhibition. purified PvdQ acylase, fluorescence plate reader. actives 0.063% (n = 340,000). AID 488965. inhibition, % at 10 µM; in the data active = inhibition above about 30%, passing the limit was not always enough;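 note: 0% = vehicle neutral wells and 100% = reference inhibitor wells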
# FGF22 binding: shifts melting point of recombinant human FGF22; recombinant FGF22 thermal shift, SYPRO orange fluorescence; percent of sucrose octasulfate shift, DMSO zero; activity (Tm shift, normalised), % at 9.99 µM; actives 1.5% (n = 340,000); AID 651658;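 active = mean Tm shift, scaled 0 neutral to 100 positive control, at about 1.3% or above, every replicate too, limit read from the data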
# PglD DTNB: inhibitors of Campylobacter jejuni PglD acetyltransferase; inhibition, % at 12.5 µM; AID 602405; purified PglD enzyme, DTNB colorimetric CoA detection; actives 0.098% (n = 360,000); in the data active = inhibition above about 16%, passing the limit was not always enough
# Active calls of the source: *; . = no result shown. This is a sample that favours compounds with a hit; in the whole collection about 2.8% have one here.
SMILES,dFosB act,SIRT5 inh,CDK5 inh,PvdQ inh,FGF22 binding,PglD DTNB
COc1cc(/C=N/OCC(=O)Nc2cc(C)on2)ccc1OCc1ccccc1,0.2,28.0*,0.2,-16.0,-0.1,3.6
CCCCn1c(SCC(=O)Nc2nc(C)cs2)nnc1-c1cccnc1,-3.4,17.3*,-0.6,-16.0,0.3,1.9
O=C(C[C@@H]1C[C@@H]2c3cc(NS(=O)(=O)c4ccc(F)cc4)ccc3O[C@@H]2[C@@H](CO)O1)NCC1CC1,.,.,.,.,0.0,4.3
COc1ccc(Cc2c(C(C)(C)C)nc3c(C)cc(Br)cn23)c(C)c1,.,-0.1,.,.,43.5*,5.1
COc1ccc(NC(=O)N(C)C[C@H]2Oc3ccc(NS(=O)(=O)c4ccc(OC)cc4)cc3CC(=O)N([C@H](C)CO)C[C@H]2C)cc1,.,19.8*,.,.,-0.2,1.7
COCCNC(=O)C[C@@H]1CC[C@H]2[C@@H](COc3ccc(NC(=O)c4cc(C)on4)cc3C(=O)N2C)O1,.,-2.3,.,.,0.0,-3.8
CC(=O)c1c(C)[nH]c(C(=O)N2CCN(c3ccccn3)CC2)c1C,-2.0,-3.1,0.5,-18.7,-0.1,-2.1
C[C@H]1CN([C@@H](C)CO)C(=O)c2cc(NC(=O)c3ccncc3)ccc2O[C@H]1CN(C)Cc1ccncc1,.,4.3,.,.,-0.3,3.4
COCCn1c(=N)c(C(=O)NCCc2ccccc2)cc2c(=O)n3cccc(C)c3nc21,-1.9,.,-0.3,-36.9,.,.
O=C(NC(=S)Nc1ccc(O)cc1)c1ccccc1Cl,-1.3,2.6,-5.2,-3.5,41.9,-3.2
CCOc1ccc(N2C(=O)C3C(c4ccc(O)cc4)NC(CCSC)(C(=O)OC)C3C2=O)cc1 (configuration not stated),3.3,-5.1,0.2,8.4,43.5*,.
CC(C)(O)C#Cc1ccc(CN2CCCC(CO)(Cc3cccc(Cl)c3)C2)cc1 (configuration not stated),-1.7,-0.1,0.0,1.8,-0.3,.
COc1ccc([C@H]2CC(=O)C=C(c3ccc4c(c3)OCO4)C2)cc1OC,-1.3,-3.3,1.5,10.6,4.0*,1.7
C/C=C/c1ccc([C@@H]2[C@@H](CO)N3CCCCN(C(=O)Nc4ccccc4F)C[C@@H]23)cc1,.,-4.6,.,.,-0.4,3.8
Cc1cc(C)cc(NC(=S)NCCSc2ccc(Cl)cc2)c1,-10.9,-2.3,-1.5,2.7,43.5*,.
Cc1ccc([N+](=O)[O-])cc1S(=O)(=O)n1ccnc1C,6.3,-1.2,-1.7,1.1,43.5*,.
C[C@H](CO)N1C[C@H](C)[C@@H](CN(C)C(=O)Nc2cccc3ccccc23)Oc2ccc(NC(=O)Nc3ccc4c(c3)OCO4)cc2C1=O,.,4.6,.,.,-0.5,1.2
C=CCNC(=O)/C(C#N)=C/c1ccc(C(=O)O)cc1,4.4,-5.9,0.4,-11.0,0.4,3.0
O=C(Nc1nc(-c2ccc(Cl)cc2Cl)cs1)c1ccc(OCC2CCCO2)cc1 (configuration not stated),-7.1,111.7*,0.6,-12.2,0.0,1.2
O=S(=O)(c1ccc(Br)cc1)c1nc(-c2ccco2)oc1NCC1CCCO1 (configuration not stated),-6.3,-1.6,1.7,-19.7,43.4*,.
COc1ccc(NC(=O)N(C)C[C@@H]2Oc3c(NC(=O)Nc4ccccc4)cccc3C(=O)N([C@@H](C)CO)C[C@@H]2C)cc1,.,7.2,.,.,-0.6,0.8
COc1ccc(NC(=O)Nc2ccc3c(c2)[C@@H]2C[C@H](CC(=O)N4CCOCC4)O[C@H](CO)[C@@H]2O3)cc1,.,.,.,.,-0.1,-5.4
Nc1c(/C=C2/C=CC(=O)C(O)=C2)c(=O)nc2sc(CC(=O)N3CCCCC3)nn12,-5.1,43.1*,-1.1,-3.8,-0.3,-0.3
CCCNC(=O)N[C@@H]1CC[C@H](CCn2cc(C3CCCCC3)nn2)O[C@@H]1CO,.,17.5*,.,.,-0.1,0.2
COC(=O)c1c(NC(=O)Cc2ccccc2)sc(C)c1C,-0.9,-4.0,0.3,-1.0,.,-3.9
Cc1ccc2nc(Cl)c(C3CC(c4ccco4)=NN3C(=O)CCCC(=O)O)cc2c1 (configuration not stated),-5.4,1.3,-0.2,-3.1,0.1,.
